# Activity calls are given as the source filed them. Calls follow the shape of the dose curve; as a rule, active = well fitted activation curve with a large enough effect; inconclusive = small, poorly fitted or top-dose-only effect; inactive = no such curve, though single readings can be large or run the other way.
# Experiment: Confirmatory qHTS for Identification of Small Molecule Activators of Huntingtin-Antisense Promoter Activity
# Conditions: HEK293 HTT-AS promoter firefly luciferase reporter, 24 h; series mostly up to 57.5 µM; activity change, positive = activation: at the top concentration
# From the text: Assay Provider: Russell L. Margolis M.D.
# Department Neurology, Johns Hopkins University School of Medicine, Baltimore, MD
# Huntington's Disease (HD) is a neurodegenerative disorder caused by a CAG repeat expansion in exon 1 of huntingtin (HTT). While there are currently no disease-modifying treatments for HD, recent efforts have focused on development of nucleotide-based therapeutics to lower HTT expression. As an alternative to siRNA or oligonucleotide methods, we hypothesized that suppression of HTT expression might be accomplished by small molecules that either (1) directly decrease HTT expression by suppressing HTT promoter activity or (2) indirectly decrease HTT expression by increasing the promoter activity of HTT-AS, the gene antisense to HTT that appears to inhibit expression of HTT.
# We developed and employed a high throughput screen for modifiers of HTT and HTT-AS promoter activity using luminescent reporter HEK293 cells; of the 52,041 compounds tested, we identified 898 replicable hits. We used a rigorous stepwise approach to assess compound toxicity and the capacity of the compounds to specifically lower huntingtin protein in 5 different cell lines, including HEK293 cells, HD lymphoblastoid cells, mouse primary neurons, HD iPSCs differentiated into cortical-like neurons, and HD hESCs. We found no compounds which were able to lower huntingtin without lowering cell viability in all assays, though the potential efficacy of a few compounds at non-toxic doses could not be excluded.
# SEQUENCE No. (1, 2, 3, etc.); […] (e.g., Cells, Incubation, Reagent, etc.); VALUE and DESCRIPTION.
# 1; Reagent; 4 uL; 2,500 Hek293 luciferase reporter cells per wells
# 3; Compound; 23 nL; Control inhibitor / compound library
# 5; Reagent; 2.5 uL; Firefly Luc reagent; Dual-Glo Luciferase Reporter Assay System (Promega)
# 6; Time; 10 min; room temperature incubation
# 7; Detection; Luminescence; FLuc
# NOTES (numbers refer to sequence above)
# 1; High-throughput screening, measuring luminescence from a Hek293 luciferase reporter, was performed in 1,536 well white-walled tissue-culture treated plates. 2,500 cells were plated in 4 uL of Opti-MEM per well using a Multidrop Combi Reagent Dispenser (ThermoFisher).
# 2; Assay plates were cultured for 24 hours.
# 3; Control inhibitor (PTC124; final concentration of 50 uM) and compound library (at final concentrations of 460 nM - 57.5 uM) were added to the assay plate using the Kalypsis Pintool Robotic System equipped with 1536 pinheads.
# 4; Cells were then incubated for 24 hours at 37C prior to luminescence measurements.
# 5; In all cases, luminescence was measured using the Dual-Glo Luciferase Reporter Assay System (Promega) following the manufacturer's instructions.
# 6; Room temperature incubation.
# 7; Luminescence signal was obtained using the PerkinElmer ViewLux plate reader. Results were normalized to vehicle control (0% activity) and zero RLU (-100% activity).
row,Structure (SMILES),"activity change, positive = activation"
1,N#Cc1ccccc1NC(=O)c1cccn(Cc2ccccc2)c1=O,-45.2% (inactive)
2,CCOC(=O)c1ccc(NC(=O)c2cccn(Cc3ccccc3F)c2=O)cc1,-95.2% (inactive)
3,CC(C)N[C@@H]1CCn2c(=O)[nH]c3cccc(c32)[C@@H]1O,-4.14% (inactive)
4,Cc1ccccc1Cn1cccc(C(=O)Nc2nc3ccccc3s2)c1=O,-57.1% (inactive)
5,COc1ccc(-n2c(/C=C\c3ccccc3F)nc3ccccc3c2=O)cc1OC,-15.9% (inactive)
6,O=c1c2ccccc2nc(/C=C/c2cccc3ccccc23)n1-c1ccccc1Cl,-10.9% (inactive)
7,CCN(CC)C(=O)c1ccc(NC(=O)CCn2nc(-c3ccc(Cl)cc3)c3ccccc3c2=O)cc1,-34.6% (inactive)
8,CCCCc1ccc(NC(=O)c2cccn(Cc3ccc(Cl)cc3)c2=O)cc1,-94.5% (inactive)
9,O=C(N[C@H]1CN2CCC1CC2)c1ccc(Cl)cc1,-6.33% (inactive)
10,Cc1cc(-n2c(/C=C/c3ccc(Br)s3)nc3ccccc3c2=O)ccc1Br,-10.7% (inactive)
11,Cc1ccc(-n2c(/C=C/c3ccc(Br)s3)nc3ccccc3c2=O)cc1,-11.2% (inactive)
12,CCN(CC)C(=O)N[C@@H]1C=C2c3cccc4[nH]cc(c34)C[C@@H]2N(C)C1,-9.95% (inactive)
13,CC(C)(O)C=CC(=O)[C@](C)(O)[C@H]1[C@H](O)C[C@]2(C)[C@@H]3CC=C4[C@@H](C=C(O)C(=O)C4(C)C)[C@]3(C)C(=O)C[C@@]12C,-94.1% (inactive)
14,Cc1ccc(-n2c(/C=C\c3ccc(F)c(F)c3)nc3ccccc3c2=O)c(C)c1,-7.94% (inactive)
15,COc1cccc(C2SCC(=O)Nc3c2c(C)nn3-c2ccc(C)c(Cl)c2)c1OC (configuration not stated),-31.6% (inactive)
16,Nc1c(C(=O)Nc2ccc(Cl)c(C(F)(F)F)c2)sc2nc3c(cc12)N1CCC3CC1,-91.5% (inactive)
17,CCCOc1ccc(C2SCC(=O)Nc3c2c(C)nn3-c2cccc(C)c2)cc1OC (configuration not stated),-25.4% (inactive)
18,O=c1c2ccccc2nc(/C=C\c2ccc(F)cc2)n1-c1ccccc1F,-17% (inactive)
19,Cc1cccc(-n2c(/C=C\c3cccc(Br)c3)nc3ccccc3c2=O)c1,-4.07% (inactive)
20,CCOc1ccc(NC(=O)c2cccn(Cc3cccc(Cl)c3)c2=O)cc1,-91.2% (inactive)
21,CSc1ccc(CN2CCN(C(=O)COc3cccc(C)c3)CC2)cc1,-83.9% (inactive)
22,COC(=O)c1ccc(NC(=O)c2cccn(Cc3ccccc3C)c2=O)cc1,-84.1% (inactive)
